# Results filed as inconclusive are left out. A call without a number means that no potency is given here. Some structures have more than one record in an assay (separate samples or runs), and their calls can disagree. Active and inactive are the calls of the source. Unless noted, the call rests on the fitted dose curve; in most records, active means well fitted inhibition curve with a large enough effect; inconclusive means small, poorly fitted or top-dose-only effect, or effect the other way; inactive means flat fitted curve, though single readings scatter.
# Tested on: not listed separately
# Assay: qHTS for Inhibitors of Plasmodium falciparum (CP250) proliferation (AID 504320)
# Conditions: P. falciparum CP250 in erythrocytes, SYBR Green DNA, 72 h; series mostly up to 6.7 µM
# Method in brief: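 Erythrocytes infected with P. falciparum line (0.3% parasitemia, 2.5% hematocrit final) incubated with compounds 72 h at 37 °C, 5% CO2; SYBR Green lysis buffer added, fluorescence read next day. Normalized to 0.29 uM artemisinin and DMSO.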
row,SMILES,Potency
1,CC(=O)OC[C@H]1O[C@H](C#CCCCc2ccccc2)C=C[C@H]1OC(C)=O,inactive
2,O=C(NC(CC1=CCCCC1)c1ccc2c(c1)OCO2)C(F)(F)F (stereo not drawn),inactive
3,C[C@H]1[C@H](N=[N+]=[N-])[C@H](O)CCO[C@@H]1c1ccccc1,inactive
4,COC(=O)C1(C)C=C(Nc2ccc(OC)cc2)C(=O)N1c1ccc(OC)cc1 (stereo not drawn),inactive
5,COC(=O)CCCC1=CC2=C(c3ccccc3)C(=O)C(C)(OC(=O)C3CCCC3)C(=O)C2=CN1Cc1ccc2c(c1)OCO2 (stereo not drawn),inactive
6,CC(C)OC(=O)CC(NC(=O)OC(C)(C)C)c1ccccc1 (stereo not drawn),inactive
7,COC[C@H]1O[C@@H]2O[C@@H]1[C@@H](C=Cc1ccccc1)C[C@H]2C,inactive
8,COC(=O)C1=C(C)N(Cc2ccccc2)C(=S)NC1CCc1ccccc1 (stereo not drawn),inactive
9,COC(=O)[C@H]1C[C@@]2(CC=C(C)C)C(=O)[C@@](CC=C(C)C)(C(=O)C(C(=O)c3ccccc3)=C2OC)C1(C)C,inactive
10,CC1(OC(=O)C2CCCC2)C(=O)C=C2C=C(c3ccsc3)N(CCN3CCOCC3)C=C2C1=O (stereo not drawn),inactive
11,CC(=O)[C@@H]1[C@@H](C)N(Cc2ccccc2)C(=O)N[C@H]1c1ccccc1,inactive
12,CCN1C(=O)NC(c2ccc(Br)cc2)C(C(C)=O)=C1C (stereo not drawn),inactive
13,C#CCCCON=C1C[C@@H](O)[C@H](O)[C@H]2[C@@H]3C(=O)N(c4cccc(Oc5ccccc5)c4)C(=O)[C@@H]3CC[C@@H]12,inactive
14,COC(=O)C[C@H]1c2ccccc2[C@@H]2C(=C[C@@H](C)[C@H]3C(=O)N(O)C(=O)[C@H]32)N1C(=O)OC,inactive
15,COC(=O)CC=C[C@@H](C)[C@@H](C=NO[C@H](C)c1cn([C@H](CO)Cc2ccccc2)nn1)NS(=O)(=O)c1ccc(C)cc1,inactive
16,CCOC(=O)CCN1C(=O)[C@@H]2[C@H]3[C@H](O)[C@H](O)CC(=NNC(=O)OCc4ccc(OC)cc4)[C@H]3CC[C@H]2C1=O,inactive
17,CC1(OC(=O)C2CCCC2)C(=O)C=C2C=C(c3ccsc3)N(Cc3ccc4c(c3)OCO4)C=C2C1=O (stereo not drawn),inactive
18,COC(=O)c1cc(C(=O)OC)n2c(C)cc3ccccc3c12,inactive
19,CCOC(=O)CN1C(=O)[C@]2(O[C@H](C)CC3=CCCC32)c2c(Br)cccc21 (stereo partly drawn),inactive
20,C=CC1=C2C=C(C3CC3)N(CCN3CCOCC3)C=C2C(=O)C(C)(OC(=O)c2ccco2)C1=O (stereo not drawn),inactive

row,SMILES,Potency
1,C#CC[C@@]1(C(=O)OC)C=C[C@@H](C)[C@H](c2ccccc2Br)N1C(=O)C(F)(F)F,inactive
2,COC(=O)[C@@H]1C[C@@]23C(=NN=C(SC)C2Nc2ccccc23)N1C(C)=O (stereo partly drawn),inactive
3,COc1ccc(COC(=O)NN=C2C[C@@H](O)[C@@H](O)[C@@H]3[C@H]4C(=O)N(Cc5ccccc5)C(=O)[C@@H]4CC[C@@H]23)cc1,inactive
4,Cc1cc(O)cc(O)c1C(=O)OC1(C)C(=O)C=C2C=C(C=CC(=O)O)OC=C2C1=O (stereo not drawn),inactive
5,CCCNC(=O)OC[C@H]1O[C@H](CCON=C2c3cc(OC)ccc3O[C@H](c3cccc(OC)c3)[C@H]2O)C=C[C@H]1Oc1ccc(OC)cc1,inactive
6,O=S(=O)(CCc1ccccc1)c1ccccc1,inactive
7,CCOC(=O)OC[C@H]1O[C@H](C#Cc2ccc(C)cc2C)C=C[C@H]1OC(=O)OCC,inactive
8,COC(=O)c1nnc(C(=O)NCc2ccccc2)c2[nH]c3ccccc3c12,inactive
9,COC(=O)C(=Cc1cc(Br)c(OC)c(Br)c1)C(=O)OC,inactive
10,O[C@@H]1CO[C@@H](C=Cc2ccccc2)[C@H]1OCc1cccc(Br)c1,inactive
11,CCN1C(=NCC(C)C)N[C@@H](CCc2ccccc2)[C@H](C(=O)OC)[C@H]1C,inactive
12,Cc1cc(O)cc(O)c1C(=O)OC1(C)C(=O)C=C2C=C(C=CCO)OC=C2C1=O (stereo not drawn),inactive
13,COc1ccc(OC[C@@H]2CC3[C@@H](CC[C@@H](C)[C@H]3c3ccc(Br)cc3)C(=O)O2)cc1 (stereo partly drawn),inactive
14,CCN1C(=O)[C@H]2[C@H]3C(=CC[C@@H]2C1=O)C1(OCCCO1)[C@@H]1O[C@H]1[C@H]3O,inactive
15,O=C1CCCC1C(O)c1ccc2ccccc2c1 (stereo not drawn),inactive
16,COC(=O)C(C(=O)OC)C1c2ccccc2C=C(C2CC2)N1C(=O)OC (stereo not drawn),inactive
17,COC[C@@H](OC(C)=O)[C@H]1OCc2ccccc2[C@H]1C=Cc1ccccc1,inactive
18,C=CC1=C2C=C(C3CC3)N(C3CCCCC3)C=C2C(=O)C(C)(OC(=O)c2ccco2)C1=O (stereo not drawn),inactive
19,CCCCC1=CC2=C(c3ccco3)C(=O)C(C)(OC(=O)c3ccc(OC)cc3)C(=O)C2=CN1CCc1ccccn1 (stereo not drawn),inactive

# Target: Atrial natriuretic peptide receptor 1 (Homo sapiens) (UniProt P16066)
# Sequence (P16066 whole entry, looked up): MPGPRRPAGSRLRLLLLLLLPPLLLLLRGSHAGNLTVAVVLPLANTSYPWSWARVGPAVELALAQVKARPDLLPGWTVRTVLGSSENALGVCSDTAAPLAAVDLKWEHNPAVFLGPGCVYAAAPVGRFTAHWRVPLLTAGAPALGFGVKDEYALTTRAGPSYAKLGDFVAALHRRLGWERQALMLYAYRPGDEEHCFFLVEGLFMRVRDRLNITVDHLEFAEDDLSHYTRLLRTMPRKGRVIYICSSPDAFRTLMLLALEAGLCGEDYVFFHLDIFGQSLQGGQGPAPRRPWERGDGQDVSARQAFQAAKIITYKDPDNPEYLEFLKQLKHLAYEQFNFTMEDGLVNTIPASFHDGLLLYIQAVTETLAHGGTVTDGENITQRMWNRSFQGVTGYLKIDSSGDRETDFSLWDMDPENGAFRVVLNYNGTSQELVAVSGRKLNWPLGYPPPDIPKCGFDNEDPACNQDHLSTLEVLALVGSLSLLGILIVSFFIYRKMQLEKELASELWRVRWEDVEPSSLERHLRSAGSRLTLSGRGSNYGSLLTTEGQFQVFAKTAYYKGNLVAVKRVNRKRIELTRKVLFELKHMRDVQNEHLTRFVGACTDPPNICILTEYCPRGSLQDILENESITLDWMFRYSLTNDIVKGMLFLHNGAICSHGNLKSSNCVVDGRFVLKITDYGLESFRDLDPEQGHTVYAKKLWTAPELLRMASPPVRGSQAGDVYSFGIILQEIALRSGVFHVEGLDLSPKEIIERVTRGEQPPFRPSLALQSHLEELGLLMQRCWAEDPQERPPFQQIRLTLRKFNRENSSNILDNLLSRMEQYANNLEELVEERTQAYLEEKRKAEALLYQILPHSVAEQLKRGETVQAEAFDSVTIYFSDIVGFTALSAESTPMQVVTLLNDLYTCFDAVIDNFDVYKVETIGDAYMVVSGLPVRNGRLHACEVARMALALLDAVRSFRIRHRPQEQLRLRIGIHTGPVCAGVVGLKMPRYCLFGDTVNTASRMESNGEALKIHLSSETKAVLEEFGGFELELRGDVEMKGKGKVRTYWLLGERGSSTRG
# Assay: Natriuretic polypeptide receptor (hNpr1) antagonism - Pilot CMLD screen (AID 1347052; calls by dose curve;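 further: cGMP level read as GloSensor luciferase luminescence after agonist stimulation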; further: potency means the concentration at half of the fitted maximal effect)
# Conditions: HEK293 hNpr1 GloSensor cGMP luminescence, ANP-stimulated; series mostly up to 9.22 µM
row,SMILES,Potency
1,CC(=O)OC[C@H]1O[C@H](C#CCCCc2ccccc2)C=C[C@H]1OC(C)=O,inactive
2,O=C(NC(CC1=CCCCC1)c1ccc2c(c1)OCO2)C(F)(F)F (stereo not drawn),inactive
3,C[C@H]1[C@H](N=[N+]=[N-])[C@H](O)CCO[C@@H]1c1ccccc1,inactive
4,COC(=O)C1(C)C=C(Nc2ccc(OC)cc2)C(=O)N1c1ccc(OC)cc1 (stereo not drawn),inactive
5,COC(=O)CCCC1=CC2=C(c3ccccc3)C(=O)C(C)(OC(=O)C3CCCC3)C(=O)C2=CN1Cc1ccc2c(c1)OCO2 (stereo not drawn),inactive
6,CC(C)OC(=O)CC(NC(=O)OC(C)(C)C)c1ccccc1 (stereo not drawn),inactive
7,COC[C@H]1O[C@@H]2O[C@@H]1[C@@H](C=Cc1ccccc1)C[C@H]2C,inactive
8,COC(=O)C1=C(C)N(Cc2ccccc2)C(=S)NC1CCc1ccccc1 (stereo not drawn),inactive
9,COC(=O)[C@H]1C[C@@]2(CC=C(C)C)C(=O)[C@@](CC=C(C)C)(C(=O)C(C(=O)c3ccccc3)=C2OC)C1(C)C,inactive
10,CC1(OC(=O)C2CCCC2)C(=O)C=C2C=C(c3ccsc3)N(CCN3CCOCC3)C=C2C1=O (stereo not drawn),inactive
11,CC(=O)[C@@H]1[C@@H](C)N(Cc2ccccc2)C(=O)N[C@H]1c1ccccc1,inactive
12,CCN1C(=O)NC(c2ccc(Br)cc2)C(C(C)=O)=C1C (stereo not drawn),inactive
13,C#CCCCON=C1C[C@@H](O)[C@H](O)[C@H]2[C@@H]3C(=O)N(c4cccc(Oc5ccccc5)c4)C(=O)[C@@H]3CC[C@@H]12,inactive
14,COC(=O)C[C@H]1c2ccccc2[C@@H]2C(=C[C@@H](C)[C@H]3C(=O)N(O)C(=O)[C@H]32)N1C(=O)OC,inactive
15,COC(=O)CC=C[C@@H](C)[C@@H](C=NO[C@H](C)c1cn([C@H](CO)Cc2ccccc2)nn1)NS(=O)(=O)c1ccc(C)cc1,inactive
16,CCOC(=O)CCN1C(=O)[C@@H]2[C@H]3[C@H](O)[C@H](O)CC(=NNC(=O)OCc4ccc(OC)cc4)[C@H]3CC[C@H]2C1=O,inactive
17,CC1(OC(=O)C2CCCC2)C(=O)C=C2C=C(c3ccsc3)N(Cc3ccc4c(c3)OCO4)C=C2C1=O (stereo not drawn),inactive
18,COC(=O)c1cc(C(=O)OC)n2c(C)cc3ccccc3c12,inactive
19,CCOC(=O)CN1C(=O)[C@]2(O[C@H](C)CC3=CCCC32)c2c(Br)cccc21 (stereo partly drawn),inactive
20,C=CC1=C2C=C(C3CC3)N(CCN3CCOCC3)C=C2C(=O)C(C)(OC(=O)c2ccco2)C1=O (stereo not drawn),inactive

row,SMILES,Potency
1,C#CC[C@@]1(C(=O)OC)C=C[C@@H](C)[C@H](c2ccccc2Br)N1C(=O)C(F)(F)F,inactive
2,COC(=O)[C@@H]1C[C@@]23C(=NN=C(SC)C2Nc2ccccc23)N1C(C)=O (stereo partly drawn),inactive
3,COc1ccc(COC(=O)NN=C2C[C@@H](O)[C@@H](O)[C@@H]3[C@H]4C(=O)N(Cc5ccccc5)C(=O)[C@@H]4CC[C@@H]23)cc1,inactive
4,Cc1cc(O)cc(O)c1C(=O)OC1(C)C(=O)C=C2C=C(C=CC(=O)O)OC=C2C1=O (stereo not drawn),inactive
5,CCCNC(=O)OC[C@H]1O[C@H](CCON=C2c3cc(OC)ccc3O[C@H](c3cccc(OC)c3)[C@H]2O)C=C[C@H]1Oc1ccc(OC)cc1,inactive
6,O=S(=O)(CCc1ccccc1)c1ccccc1,inactive
7,CCOC(=O)OC[C@H]1O[C@H](C#Cc2ccc(C)cc2C)C=C[C@H]1OC(=O)OCC,inactive
8,COC(=O)c1nnc(C(=O)NCc2ccccc2)c2[nH]c3ccccc3c12,inactive
9,COC(=O)C(=Cc1cc(Br)c(OC)c(Br)c1)C(=O)OC,inactive
10,O[C@@H]1CO[C@@H](C=Cc2ccccc2)[C@H]1OCc1cccc(Br)c1,inactive
11,CCN1C(=NCC(C)C)N[C@@H](CCc2ccccc2)[C@H](C(=O)OC)[C@H]1C,inactive
12,Cc1cc(O)cc(O)c1C(=O)OC1(C)C(=O)C=C2C=C(C=CCO)OC=C2C1=O (stereo not drawn),inactive
13,COc1ccc(OC[C@@H]2CC3[C@@H](CC[C@@H](C)[C@H]3c3ccc(Br)cc3)C(=O)O2)cc1 (stereo partly drawn),inactive
14,CCN1C(=O)[C@H]2[C@H]3C(=CC[C@@H]2C1=O)C1(OCCCO1)[C@@H]1O[C@H]1[C@H]3O,inactive
15,O=C1CCCC1C(O)c1ccc2ccccc2c1 (stereo not drawn),inactive
16,COC(=O)C(C(=O)OC)C1c2ccccc2C=C(C2CC2)N1C(=O)OC (stereo not drawn),531 nM (active) and inactive
17,COC[C@@H](OC(C)=O)[C@H]1OCc2ccccc2[C@H]1C=Cc1ccccc1,inactive
18,C=CC1=C2C=C(C3CC3)N(C3CCCCC3)C=C2C(=O)C(C)(OC(=O)c2ccco2)C1=O (stereo not drawn),inactive
19,CCCCC1=CC2=C(c3ccco3)C(=O)C(C)(OC(=O)c3ccc(OC)cc3)C(=O)C2=CN1CCc1ccccn1 (stereo not drawn),inactive

# Source: PubChem BioAssay (NCATS)
